Where “and” joins values, the source holds several entries; their conditions need not be identical. Identical values can stand only once. In all, about 16,000 compounds went through this assay and about 5,100 (32%) were called active. Another 25% or so got no clear call; they are omitted. Calls follow the shape of the dose curve; as a rule, active = well fitted curve in the direction sought with a large enough effect; inconclusive = small, poorly fitted or top-dose-only effect, or effect the other way; inactive = no such curve, though single readings can be large or run the other way. This is one part of the list.
These compounds were tested against Cytochrome P450 3A4 (Homo sapiens) (UniProt P08684) (assay: Cytochrome panel assay with activity outcomes). Conditions: recombinant CYP, pro-luciferin dealkylation, luminescence, p450-cyp3a4; series mostly up to 57.1 µM.
% is scaled to controls: 0 for no effect and ±100 for the full control effect.

Cytochrome P450 3A4 (Homo sapiens), sequence (P08684 whole entry, looked up): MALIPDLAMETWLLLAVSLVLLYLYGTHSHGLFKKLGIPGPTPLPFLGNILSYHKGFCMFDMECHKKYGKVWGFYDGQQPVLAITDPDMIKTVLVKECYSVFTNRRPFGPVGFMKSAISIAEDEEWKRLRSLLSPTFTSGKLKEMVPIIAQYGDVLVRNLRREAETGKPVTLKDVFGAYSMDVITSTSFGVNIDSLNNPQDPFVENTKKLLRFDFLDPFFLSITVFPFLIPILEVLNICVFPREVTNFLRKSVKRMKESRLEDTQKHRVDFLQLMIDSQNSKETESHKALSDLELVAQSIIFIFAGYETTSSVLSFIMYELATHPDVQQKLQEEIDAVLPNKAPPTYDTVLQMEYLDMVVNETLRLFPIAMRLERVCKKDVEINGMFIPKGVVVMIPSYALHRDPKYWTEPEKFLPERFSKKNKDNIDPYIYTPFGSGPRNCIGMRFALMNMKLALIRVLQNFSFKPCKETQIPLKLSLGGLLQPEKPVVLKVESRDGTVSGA

AC50, inactive:
CCN1CCC[C@H]1CNC(=O)c1c(OC)ccc(Br)c1OC
CN(C)c1ncc2nc(-c3cccs3)c(=O)n(CCc3ccccc3)c2n1
O=C1c2ccccc2C(=O)N1CC1CCCO1 (stereo not given)
O=C(NC(Cc1ccccc1)C(=O)O)/C(=C\c1ccco1)NC(=O)c1ccc(Br)cc1 (stereo not given)
Cc1ccccc1NC(=S)NN1CCN(C)CC1
COC(=O)CSc1nnc(C)n1-c1cccc(OC)c1
CCCC(=O)Nc1ccc(C(=O)NNC(=S)NC(=O)c2cccs2)cc1
CCCC[S@@](=N)(=O)CC[C@@H](N)C(=O)O
CN1CCN(NC(=O)c2cccc(F)c2)CC1
O=C(O)C1C2C=CC3(CN(Cc4ccccn4)C(=O)C13)O2 (stereo not given)
CCCOc1ccccc1-c1nc2n[nH]nc2c(=O)[nH]1
CCCCNC(=O)C1CCN(Cc2ccccn2)CC1
O=c1cnc2cnc(Nc3ccccc3)nc2n1CCc1ccccc1

AC50, active:
COc1ccc2[nH]cc(CCNc3ccnc(-c4ccoc4)n3)c2c1 3.16 µM
CCc1nnc(NS(=O)(=O)c2ccc(N=Cc3c(C)[nH]n(-c4ccc(C)cc4)c3=O)cc2)s1 22.4 µM
CN(CCOc1ccc(C[C@H](Nc2ccccc2C(=O)c2ccccc2)C(=O)O)cc1)c1ccccn1 10 µM
CCNc1ccc(Br)cc(C(=O)/C=C/c2ccc3c(c2)OCO3)c1=O 17.8 µM
Cn1c(=O)c2c(n(Cc3ccccc3)c1=O)NC(=O)C2CC(=O)NCc1cccc(Cl)c1 (stereo not given) 6.31 µM
COc1ccc(COC2OC[C@]3(C)[C@H]4C5=C(CN3C(=O)OC(C)(C)C)[C@H](C)C(CO)C(CO)C5CC[C@@H]24)cc1 (stereo not given in full) 7.94 µM
CO[C@H]1COC(=O)C/C=C\[C@H](C)[C@@H](NS(=O)(=O)c2ccc(C)cc2)COC(=O)C/C=C\[C@@H]1C 3.16 µM
CN(C)C(=C(C#N)C#N)N1CCN(c2ccc(Cl)c(Cl)c2)CC1 8.91 µM
COc1ccc(S(=O)(=O)NNC(=O)C2Cc3c(ccc4ccccc34)O2)cc1 (stereo not given) 10 µM
O=C(Nc1nnc(C2CC2)s1)c1cc(S(=O)(=O)N2CCN(c3ccccc3)CC2)ccc1Cl 2 µM
CNc1ncnc2ccc(-c3cccc(NS(C)(=O)=O)c3)cc12 12.6 µM
COCCNC(=O)[C@H](C)[C@H]1C[C@]1(C)[C@H](NC(=O)OCc1ccccc1)c1ccccc1 3.16 µM
COc1ccc(-c2nc3cnc(OC)nc3n(Cc3cccc(OC)c3)c2=O)cc1 2.51 µM
CN(C)c1ccc(-c2cncnc2NCCN2CCOCC2)cc1 3.16 µM
CCn1c(=O)cc(SCC(=O)Nc2cc(OC)c(OC)c(OC)c2)c2ccccc21 5.01 µM
CCOC(=O)c1oc2ccccc2c1NC(=O)c1cc(OC)cc(OC)c1 7.94 µM
COc1ccc(CC(=O)Nc2cccc(-c3nnc(-c4ccco4)o3)c2)cc1 2 µM
CCOc1cc(NC(=S)Nc2cccc(C)c2)c(OCC)cc1NC(=O)CC(C)C 11.2 µM
CCn1c(Cc2ccccc2)nnc1SCC(=O)NC(C)(C)C 11.2 µM
COc1ccc(CCNC(=O)CCN2C(=O)COc3ccc(C)cc32)cc1OC 2.24 µM
COC(=O)[C@@]1(Cc2ccccc2)[C@@H]2C(=CC(=O)[C@H]2CC(=O)C(=O)N(C)C)CN1C(=O)c1ccccc1 7.94 µM

activity, negative = inhibition, inactive:
NC(N)=NC(N)=Nc1ccc(S(N)(=O)=O)cc1 -13.3% [at 11.4 µM]
CCOc1cccc(NC(=O)CSc2nc(C)c3c(c2C#N)CCCC3)c1 -6.34% [at 11.4 µM]
c1ccc(NCCSc2nc3ccccc3s2)cc1 -25.9% [at 11.4 µM]
N=C(N)SCCc1ccncc1 4.88% [at 11.4 µM]
CCOC(=O)n1ccn(C)c1=S -4.03% [at 25.6 µM]
CCCNC(=O)N1CCC(C(=O)c2ccc(F)cc2)CC1 -0.769% [at 2.29 µM]
CC(C)(N=NC(C)(C)C1=NCCN1)C1=NCCN1 -8.65% [at 11.4 µM]
CC1(C)[C@@H]2CC[C@]1(CC(=O)O)[C@H](Cl)C2 -12.3% [at 11.4 µM]
NCCNCC1CCNCC1 -29.4% [at 11.4 µM]
C[C@@H](c1ccccc1)N1C(=O)[C@H]2[C@@H]3[C@H](O)[C@H](O)CC(=O)[C@H]3CC[C@H]2C1=O -24.3% [at 11.4 µM] and -16.6% [at 11.4 µM]
NC(=S)N/N=C/c1ccccc1OCc1cccc(Cl)c1 -18.2% [at 2.29 µM]
O=C(CNC1CCCCCC1)Nc1ccccc1N1CCCCC1 -25% [at 2.29 µM]
O=C(CSc1nnc2c3ccccc3c3ccccc3c2n1)Nc1ccccc1 1.75% [at 2.29 µM]
C[C@@H](C(=O)O)c1ccc(C(=O)c2cccs2)cc1 -4.04% [at 25.6 µM]
O=C(O)CCCc1ccc2ccc3ccccc3c2c1 -10% [at 11.4 µM]
COC(=O)C1=C(C)C(c2ccc(OC)cc2)NC(=S)N1 (stereo not given) -11.5% [at 2.29 µM]

Source: PubChem BioAssay AID1851 (National Center for Advancing Translational Sciences (NCATS), 2009)
